{"source": "PubChem BioAssay AID2061323", "about": "(National Center for Advancing Translational Sciences (NCATS), 2025)", "note": "Records with an inconclusive call do not appear. The source made the active and inactive calls. Calls follow the shape of the dose curve; as a rule, active = well fitted inhibition curve with a large enough effect; inconclusive = small, poorly fitted or top-dose-only effect; inactive = flat fitted curve, though single readings scatter."}
{"assay": "Identification of antibody-drug conjugate (ADC) payloads which are substrates of ATP-binding cassette drug efflux transporters: ABCG2-HEK293-R5 cell line", "settings": "ABCG2-HEK293-R5 viability, CellTiter-Glo ATP luminescence, 48 h", "excerpt": "Antibody-drug conjugates (ADCs) feature an antibody recognizing a specific protein joined to a potent toxic payload. Numerous antibody-drug conjugates have received FDA approval; however, clinical resistance arises. Resistance mechanisms include decreased expression or mutation of the antibody target, impaired payload release, or increased expression of ATP-binding cassette (ABC) efflux transporters associated with multidrug resistance. We therefore sought to characterize the interaction of ABC multidrug transporters with ADC payloads. We performed a high-throughput screen with 27 common ADC payloads using cells lines expressing ABC transporters P-glycoprotein (P-gp, encoded by ABCB1) or ABCG2 (encoded by ABCG2). Confirmatory assays were also performed using cells transfected to express P-gp, ABCG2, or MRP1 (encoded by ABCC1). Several commonly used ADC payloads were substrates of P-gp, including calicheamicin gamma1, monomethyl auristatin E, DM1, and DM4. All the pyrrolobenzodiazepines tested - SJG136, SGD-1882, SG2057, and SG3199 - were substrates of P-gp, ABCG2, and MRP1. […] These findings highlight the risk of transporter-mediated resistance with certain ADC payloads and underscore the importance of selecting payloads that evade ABC transporter recognition in future ADC development.\nHEK-293 cells were transfected with empty vector (pcDNA) or vector containing the human ABCB1 (MDR-19), ABCG2 (R-5), or ABCC1 gene (MRP1) and were maintained in EMEM with 2 mg/mL G418 added to maintain transporter expression. The HeLa derivative KB-3-1 and the P-gp overexpressing KB-8-5-11 subline were maintained in DMEM; KB-8-5-11 additionally received 100 ng/mL colchicine. H460 parental cells were obtained from the Division of Cancer Treatment and Diagnosis Tumor Repository, National Cancer Institute at Frederick, MD and were cultured in RPMI. The ABCG2 expressing subline H460 MX20 was generated by selecting H460 cells in 20 nM mitoxantrone. Media in all cases was supplemented with 10% FBS and 1% penicillin-streptomycin. We explored 27 common ADC payloads, in two orthogonal, paired cell line sets-a drug selected and transfected set for each transporter--to identify substrates of the ABC transporters P-gp and ABCG2. Compounds were sourced from Levena Biopharma (San Diego, CA), Selleck Chem (Houston, TX), ChemieTek (Indianapolis, IN), or Microsource Discovery Systems (Gaylordsville, CT). Screening was performed as previously described. Briefly, cells were plated at a density of 500 cells/well in 1536 well plates with compounds added using a 1536-head pin tool (Kalypsys, San Diego CA). Cells were incubated with cytotoxic drugs and processed with CellTiter Glo reagent (Promega, Madison, WI) to determine viability after 48 hours. P-gp substrates were identified by comparing compound activity between paired sets of low-expressing (sensitive) and over-expressing (resistant) cell lines."}
{"compound": "CN(C)CCOc1ccc2[nH]c(C(=O)N3C[C@@H](CCl)c4c3cc(O)c3ccccc43)cc2c1", "Potency": "1.7 nM (active)"}
{"compound": "CCN(C(C)=O)[C@H]1CO[C@@H](O[C@H]2[C@H](O[C@H]3C#C/C=C\\C#C[C@]4(O)CC(=O)C(NC(=O)OC)=C3/C4=C\\CSSSC)O[C@H](C)[C@@H](NO[C@H]3C[C@H](O)[C@H](SC(=O)c4c(C)c(I)c(O[C@@H]5O[C@@H](C)[C@H](O)[C@@H](OC)[C@H]5O)c(OC)c4OC)[C@@H](C)O3)[C@@H]2O)C[C@@H]1OC", "Potency": "67.1 nM (active)"}
{"compound": "CC(C)(C)OC(=O)Nc1ccc2[nH]c(C(=O)N3C[C@@H](CCl)c4c3cc(O)c3ccccc43)cc2c1", "Potency": "33.6 nM (active)"}
{"compound": "CCN[C@H]1CO[C@@H](O[C@H]2[C@H](O[C@H]3C#C/C=C\\C#C[C@]4(O)CC(=O)C(NC(=O)OC)=C3/C4=C\\CSSSC)O[C@H](C)[C@@H](NO[C@H]3C[C@H](O)[C@H](SC(=O)c4c(C)c(I)c(O[C@@H]5O[C@@H](C)[C@H](O)[C@@H](OC)[C@H]5O)c(OC)c4OC)[C@@H](C)O3)[C@@H]2O)C[C@@H]1OC", "Potency": "3.8 nM (active)"}
{"compound": "COC(=O)c1cc2c3c(cc(O)c2[nH]1)N(C(=O)c1cc2cc(OC)c(OC)c(OC)c2[nH]1)CC3CCl", "note": "(stereo not given)", "Potency": "4.2 nM (active)"}
